AmpC inh no detg = AmpC beta-lactamase inhibition without detergent; P00811; AmpC nitrocefin hydrolysis, absorbance 480 nm, 0.0001% Triton; Potency, µM (titrated, usually from 57.1 µM), inactives show top-dose activity change, negative = inhibition, usual class: inhibitors; hit rate 0.52% among 330,000;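 further: plate controls were no compound for no effect and no enzyme for full effect; nearly all actives have a fitted effect of over 20% in size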
Target sequence (P00811 whole entry, looked up): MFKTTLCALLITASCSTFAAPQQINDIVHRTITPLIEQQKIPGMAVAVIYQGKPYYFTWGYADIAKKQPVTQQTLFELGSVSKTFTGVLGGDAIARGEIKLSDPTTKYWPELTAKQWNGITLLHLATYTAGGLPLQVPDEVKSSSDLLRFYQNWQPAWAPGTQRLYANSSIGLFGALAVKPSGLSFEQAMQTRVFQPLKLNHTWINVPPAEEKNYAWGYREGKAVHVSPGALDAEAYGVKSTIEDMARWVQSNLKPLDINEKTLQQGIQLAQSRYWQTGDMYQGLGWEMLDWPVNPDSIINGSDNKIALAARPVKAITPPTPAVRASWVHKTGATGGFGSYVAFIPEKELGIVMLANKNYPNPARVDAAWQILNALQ
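20 mM phosphate pH 7.0 + 0.01% (detergent screen) or 0.0001% Triton X-100; 5.3 nM AmpC reagent; cpd preinc 15 min RT; nitrocefin (800 uM stock) to start; A480 q20 s × 4 min; Activity was normalised to no-enzyme and no-compound control wells.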
HCV inhibitor = HCV inhibition; Huh7.5.1 HCVcc-Cre infection, luciferase reporter, 44 h; Potency, µM (series often up to 41.8 µM), inactives show at the top dose activity change, negative = inhibition, hits mostly inhibitors; hit rate 3.4% among 340,000
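Luciferase read-out (15 sec integration) after a 15 min room-temperature substrate step quantifies HCVcc-Cre infection. Cells, 1,000 per well, had compound added 4 h post-plating, then virus at ~0.5 moi, and were cultured 44 h.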
Pf growth 48h = P. falciparum growth inhibition at 48 hours (one generation); P. falciparum luciferase growth in erythrocytes, 48 h; Potency, µM (top dose mostly 28.7 µM), without a hit: top-dose activity change, negative = inhibition, usual class: inhibitors; hit rate 5.9% among 310,000
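Firefly luciferase activity from engineered P. falciparum reports growth; inhibitors lower the luminescent signal. Cultures contained 2% hematocrit erythrocytes at 0.1% final parasitemia.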
AmpC inh detg = AmpC beta-lactamase inhibition with detergent present; AmpC hydrolysis of nitrocefin, absorbance 480 nm, 0.01% Triton; Potency, µM (titrated, usually from 114 µM), for inactives: at the top dose activity change, negative = inhibition, usual class: inhibitors; hit rate 0.041% among 370,000;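 further: 0% = no-compound wells and -100% = no-enzyme wells; nearly all actives have a fitted effect of over 25% in size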
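20 mM phosphate pH 7.0 + 0.01% (detergent screen) or 0.0001% Triton X-100; 5.3 nM AmpC reagent; cpd preinc 15 min RT; nitrocefin (800 uM stock) to start; A480 q20 s × 4 min; Activity was normalised to no-enzyme and no-compound control wells.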
Pf growth 96h = inhibits malaria parasite growth, 96 h; P. falciparum luciferase reporter growth, 96 h; Potency, µM (highest dose often 28.7 µM), for the others: at the top dose activity change, negative = inhibition, most hits filed as inhibitors; hit rate 6.9% among 320,000
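Compounds incubated with erythrocytes infected by luciferase-expressing P. falciparum (2% hematocrit, 0.05% parasitemia final) for 96 hours, 37 C in 5% CO2. Growth inhibition scored as decreased luciferase luminescence.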
AMA1 RON2 block = disrupts binding of P. falciparum AMA1 to RON2; AlphaScreen AMA1-biotinylated RON2 peptide binding; Potency, µM (series often up to 58.2 µM), for the others: top-dose activity change, negative = inhibition, hits mostly inhibitors; hit rate 0.2% among 360,000; AID 720542;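 further: 0% = vehicle wells and -100% = peptide control; nearly all actives have a fitted effect of over 45% in size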
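AMA1 (3D7) with his tag at 25 nM final met compounds first, then biotinylated RON2 peptide at 25 nM; detection used donor plus acceptor beads, 10 µg/mL apiece, read by AlphaScreen after 30 min at room temperature.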
* marks the source's active call; other numbers are inactive results; ? = inconclusive; . = no result given; [ ] = dose if it differs, or a comment. The list is not random: actives were taken first. Their share in the collection is about 11%. The call rests on the fitted dose curve; in most records, active means well fitted curve in the direction sought with a large enough effect; inconclusive means small, poorly fitted or top-dose-only effect, or another doubt; inactive means no such curve, though single readings can be large; an effect the other way counts as inactive or inconclusive. Unless noted, on the % scale 0 is the no-effect control and ±100 the full control effect; potency means the concentration at half of the fitted maximal effect.

SMILES | AmpC inh no detg | HCV inhibitor | Pf growth 48h | AmpC inh detg | Pf growth 96h | AMA1 RON2 block
O=C(CCNS(=O)(=O)c1ccc2c(c1)CCN2C(=O)C1CC1)N1CCN(c2ccc(F)cc2)CC1 | . | . | . | -5% | . | .
CC(C)Cn1c(N)c(C(=O)CSc2nc3ncc(Cl)cc3[nH]2)c(=O)n(C)c1=O | -34% | ? | ? | -23% | 10µM* | -1%
O=C(NCc1cccc(Cl)c1)c1cc(COc2ccc3ncccc3c2)on1 | -9% | 6.3µM* | 8% | 5% | ? | -18%
Cc1ccc(C(C)NC(=S)NC2CCCCC2)c(C)c1 (centres undefined) | -41% | ? | 10µM* | -10% | 5.2µM* | 16%
CCCCCCn1c(=O)c(C(=O)Nc2cnccn2)c(O)c2ccccc21 | -7% | ? | 2.6µM* | 7% | ? | 28%
O=C(NC(=S)Nc1ccccc1Cl)c1cncc(Br)c1 | -26% | -5% | 0% | -8% | 12µM* | 28%
COc1ccc(C2c3ccc(O)cc3Oc3ncn(CCN4CCOCC4)c(=N)c32)cc1OC (centres undefined) | 57% | -23% | ? | 6% | ? | 3%
Cc1ccc(N2CC(NC(=O)CCCc3ccccc3)CC2=O)cc1 (centres undefined) | . | . | . | 2% | . | .
COCCN1CCN(Cc2nc(C3(c4ccc(C)cc4)CCCC3)no2)CC1 | 122% | -6% | 39% | -3% | 10µM* | -4%
Clc1ccc(/C=N/Nc2ncnc3nc[nH]c23)cc1 | -37% | 4% | ? | 8% | 12µM* | 2%
Oc1ccc(Br)cc1-c1cc(-c2ccccc2Cl)[nH]n1 | -46% | 7.9µM* | 2.9µM* | 0% | 4.1µM* | 138%
O=C1CCn2c1c(O)c1ccccc1c2=O | . | 8% | . | . | . | -10%
CCOc1ccc(N2CC(NC(=O)Cc3ccccc3)CC2=O)cc1 (centres undefined) | . | . | . | 3% | . | .
COCCNCC1C(Oc2ccc(Cl)cc2)C(=O)N1c1ccccc1C (centres undefined) | 8% | 5% | ? | ? | 188% | -3%
Fc1cccc(/C=C2\CCCC3=C2NC(=S)NC3c2cccc(F)c2)c1 (centres undefined) | ? | 8.9µM* | 2.6µM* | -3% | 4.1µM* | 40%
Cc1ccc(-c2nnc(NC(=O)c3ccc([N+](=O)[O-])o3)o2)c(C)c1 | -16% | ? | -4% | -12% | 13% | 38%
COc1ccc(NC(=O)C2CC(c3cccc(Br)c3)=NO2)cc1OC (centres undefined) | 91% | ? | -1% | -8% | 10µM* | -9%
COc1ccccc1Oc1ccc(NC(=O)c2ccc(Cl)cc2)cc1 | -14%[2.29 µM] | 2.8µM* | ? | ? | ? | 17%
Cc1ccc(C(=O)c2c(NC(=O)CSc3nnc(N)s3)sc3c2CCCC3)cc1 | -24% | ? | 12µM* | -5% | 5.2µM* | 24%
O=C(NC1(C(F)(F)F)C(=O)Nc2c1c(=O)[nH]c(=O)n2-c1ccc(F)cc1)c1ccccc1 (centres undefined) | . | . | . | -4% | . | .
O=C(Cc1ccc(S(=O)(=O)N2CCOCC2)s1)Nc1nc2c(s1)CCCC2 | -33% | ? | ? | -3% | 9.3µM* | -1%
O=C(Oc1c(Cl)cc(Cl)c2cccnc12)N1CCOCC1 | 16% | 0% | -14% | ? | -4% | -12%
CCn1ccc2cc(S(=O)(=O)N3CCC(C(=O)NCc4ccc(OC(C)C)cc4)CC3)ccc21 | . | . | . | 0% | . | .
COc1cc2c3cc1Oc1cc(ccc1O)C[C@@H]1c4c(cc(OC)c(O)c4Oc4cccc(c4)C[C@@H]3N(C)CC2)CC[N+]1(C)C | 8% | -4% | -19% | -20% | 4% | -10%
COC(=O)CS(=O)(=O)c1nc2ccccc2nc1N1CCCCC1 | . | . | . | 16% | . | .
SMILES | AmpC inh no detg | HCV inhibitor | Pf growth 48h | AmpC inh detg | Pf growth 96h | AMA1 RON2 block
CCn1nc(C(=O)Nc2ccc(Cl)c(S(=O)(=O)N3CCOCC3)c2)c2ccccc2c1=O | 89% | 11µM* | 10µM* | ? | ? | -9%
CCC(=O)NC(c1ccccc1OC)c1ccc2cccnc2c1O (centres undefined) | -17% | 2.5µM* | 4.1µM* | ? | -4% | -69%
COc1cccc(CNc2cccc(C(F)(F)F)c2)c1O | -52% | -8% | -4% | 1% | ? | 10%
Cc1ccccc1C(=O)Nc1ccc(C(=O)OCc2cc(=O)n3nc(C(C)C)sc3n2)cc1 | . | . | . | -15% | . | .
OC(CNCC1CCCO1)Cn1c2ccccc2c2ccccc21 (centres undefined) | 1% | ? | 4.7µM* | ? | ? | 1%
CS(=O)(=O)Nc1cccc(C2=NN(C(=O)CCC(=O)O)C(c3cccs3)C2)c1 (centres undefined) | -17% | 19% | -5%[0.00184 µM] | -1% | 5% | 10%
O=c1c2cc3c(cc2nc2sc(Nc4cccc([N+](=O)[O-])c4)nn12)OCO3 | . | . | . | 0% | . | .
CCCCn1c(O)c(C(CC)=NCc2ccc(F)cc2)c(=O)[nH]c1=O | 1% | ? | ? | 5% | ? | 4%
Cc1onc(-c2ccccc2Cl)c1C(=O)N1CCN(c2ncccn2)CC1 | 11% | 1% | 14% | 6% | 25% | -2%
CN(CC(=O)Nc1ccc(Cl)cc1)S(=O)(=O)c1cccc2cccnc12 | -43% | ? | . | ? | ? | -2%
Oc1c(/C=N/Nc2cccc3cccnc23)ccc2ccccc12 | -36% | -8% | 5.9µM* | 0% | 9% | 4%[11.6 µM]
COc1ccc(-c2cc(C)no2)cc1S(=O)(=O)N1CCN(c2ccccc2F)CC1 | 14% | 7.1µM* | -25% | -6% | -21% | -11%
COc1ccc(N2C(=O)Cc3cc(OC)c(OC)cc3C2c2ccc(F)cc2)cc1 (centres undefined) | . | . | . | 15% | . | .
O=C(NCc1ccco1)C(c1ccccc1)N(CC1CCCO1)C(=O)Cn1nnc2ccccc21 (centres undefined) | 7% | 26% | ? | -8% | 0% | 7%
Cc1ccc(-c2nc(CSCC(=O)NCCCN3CCOCC3)c(C)o2)cc1 | 48% | 16% | 37% | -1% | . | -22%
Cc1ccc(NC(=O)Cn2c(=O)c3ccc(Cl)cc3n3nncc23)cc1 | . | . | . | 3% | . | .
CNC(=O)C1CCC(Cn2c(=O)[nH]c3ccsc3c2=O)CC1 (centres undefined) | . | . | . | 15% | . | .
CC1(C)C/C(=N\NC(=S)Nc2ccccc2F)c2cc(O)ccc2O1 | ? | ? | 13µM* | ? | 10µM* | 30%
COc1cccc(CNC(=O)Cn2c(=O)nc(-c3ccccc3F)c3cc(Cl)ccc32)c1 | . | . | . | 8% | . | .
COc1ccc(C2c3ccc4ccccc4c3Oc3ncn(CCN4CCOCC4)c(=N)c32)cc1 (centres undefined) | 195% | ? | 12µM* | -11% | 6.6µM* | ?
CCCCOC(=O)n1c(SCC(=O)N(CC)CC)nc2ccccc21 | 117% | 0% | -22% | 1% | 2.6µM* | -5%
CSc1nc(N)nc2c1ncn2CC(=O)NCC(c1ccccc1)c1ccccc1 | -8% | ? | . | . | . | 9%
Oc1c(C(c2ccccn2)N2CCC(Cc3ccccc3)CC2)cc(Cl)c2cccnc12 (centres undefined) | -7% | 18µM* | 2.9µM* | 1% | 0% | -38%

Screening data as filed in PubChem.
